# Shown is part of a subset that was picked to be rich in hits.
# TbREL1 primary: TbREL1 inhibition, primary screen; AID 1117264; actives 0.49% (n = 89,000); TbREL1 RNA ligation, FRET fluorescence; inhibition, % at 9.66 µM;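 active means inhibition above the mean inhibition across all screened compounds plus 3 SD, cut at about 11% in these data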;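 further: 0% = plate median of test wells and 100% = NSC42067 control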
# Target sequence (P86926 whole entry, looked up): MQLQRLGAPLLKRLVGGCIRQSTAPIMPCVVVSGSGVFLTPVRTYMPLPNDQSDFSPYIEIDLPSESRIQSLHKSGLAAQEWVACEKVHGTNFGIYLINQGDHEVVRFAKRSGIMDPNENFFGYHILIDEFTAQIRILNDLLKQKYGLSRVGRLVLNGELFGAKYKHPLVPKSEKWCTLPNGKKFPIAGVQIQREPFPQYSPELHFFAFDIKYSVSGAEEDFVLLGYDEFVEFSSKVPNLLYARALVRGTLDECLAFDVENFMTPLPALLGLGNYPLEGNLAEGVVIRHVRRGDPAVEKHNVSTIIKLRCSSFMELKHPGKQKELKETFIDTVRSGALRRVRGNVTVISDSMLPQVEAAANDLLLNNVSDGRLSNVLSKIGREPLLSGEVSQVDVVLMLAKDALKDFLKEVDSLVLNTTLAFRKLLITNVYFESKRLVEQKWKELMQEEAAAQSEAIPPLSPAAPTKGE
# TbREL1 conf: TbREL1 inhibition, confirmation. TbREL1 RNA ligation, FRET fluorescence. inhibition, % at 9.66 µM. actives 37% (n = 390). shares compounds with TbREL1 primary;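 active means mean inhibition across replicates above a set limit taken from the earlier primary screen, cut at about 11% in these data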;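 further: 0% = REL1 with substrate and DMSO and 100% = REL1 plus control inhibitor NSC42067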
# Numbers without * were called inactive.
SMILES,TbREL1 primary,others
COC(=O)[C@@H]1N=C(c2ccc(OC)cc2)O[C@]12C(=O)N(Cc1cn(-c3ccccc3)nn1)c1cccc(Cl)c12,2,
C=CCc1cccc(CNc2ccc(Br)cc2)c1O,-3,
O=C(Nc1ccc(Br)cc1)OC1CC2CC1[C@H]1CCCCN1[C@H]2Cc1ccccc1 (stereo not given in full),4,
NC(=O)/C(=N\O)c1ccccc1,0,
COc1ccc(Cn2c(C)nc3c(c(=O)c4ccccc4n3C)c2=O)cc1,3,
COc1cc(O)c2c(=O)c3c(O[C@H]4O[C@@H](CO)[C@H](O)[C@@H](O)[C@@H]4O)ccc(O)c3oc2c1,-3,
NC(N)=N/N=C/c1ccc(OCc2ccccc2)c(OCc2ccccc2)c1,12*,TbREL1 conf=10
O=C(Nc1ccc(F)cc1)OCc1cn(Cc2ccccc2)nn1,-2,
CN1CCN(CCOc2ccc(Cl)c(Cl)c2)CC1,7,
Cc1ccccc1CNC(=O)CN1CCCc2ccccc21,0,
COc1ccc2c(=O)c3c(=O)n(Cc4ccco4)c(-c4ccccc4)nc3oc2c1,0,
COC(=O)C1=C(C)N(Cc2cccc(C(F)(F)F)c2)C(=NCc2ccc(OC)cc2)NC1c1ccc(F)cc1 (stereo not given),12*,TbREL1 conf=14*
Cc1nc(N/N=C/c2cccc(F)c2)cc(N2CCOCC2)n1,3,
Cc1nn(-c2ccccc2)c2sc(C(=O)N3CCN(Cc4ccc(F)cc4)CC3)cc12,4,
CC1(C)CC(NC(=O)c2ccc(-c3ccc([N+](=O)[O-])cc3)o2)CC(C)(C)N1,12*,TbREL1 conf=4
CC(=O)N1CCN(c2nc(-c3ccco3)c3c(c2C#N)CC(C)(C)SC3)CC1,-2,
CCN1C(=NCc2cc(OC)c(OC)c(OC)c2)N[C@@H](c2cccc(C(F)(F)F)c2)C(C(=O)OC)=C1C,0,
CN(C(=O)c1ccccc1C(=O)OCC(=O)c1ccc(F)cc1)c1ccccc1,-1,
C=CCN=C1NC(c2ccccc2C(F)(F)F)C(C(=O)OC)=C(C)N1Cc1ccc(C(F)(F)F)cc1 (stereo not given),14*,TbREL1 conf=18*
CCCCn1cnc2c(oc3ccccc32)c1=O,3,
COC(=O)C1=C(C)N(Cc2ccccc2)C(=O)N[C@H]1c1ccccc1,-1,
O=[N+]([O-])c1cccc2[nH]c(CNc3nc(N4CCOCC4)nc4c3ncn4-c3ccsc3)nc12,-4,
COc1ccc2c3c([nH]c2c1)[C@]1(CCNC=O)Nc2ccccc2C1=NCC3,11*,TbREL1 conf=0
Cn1cc(C(=O)N/N=C/C(Br)=C\c2ccccc2)ccc1=O,-3,
ON=C(c1ccccc1)c1ccc2c3c(cccc13)CC2,12*,TbREL1 conf=3
SMILES,TbREL1 primary,others
C=CCN=C1NC(c2ccccc2)C(C(=O)OC)=C(C)N1Cc1ccccc1C(F)(F)F (stereo not given),7,
O=c1cc(CN2CCc3ccccc32)nc2sccn12,15*,TbREL1 conf=22*
COC(=O)[C@]12C[C@H](CC(=O)NCc3cccs3)C(=O)N(Cc3ccc4c(c3)OCO4)C1=C[C@H](C(C)C)O[C@@H]2C1CC1,-1,
COCCCNCCCCOc1ccc(C)cc1[N+](=O)[O-],3,
C=CCn1c(SCC(=O)OC(C)C)nnc1-c1ccc(C)cc1,0,
C#CCOCCOCCOCCNc1nc(N2CCOCC2)nc(N2CCN(C(=O)CCCCCCCCCCNC(=O)[C@@H](CCC(=O)O)n3cc(CCCCCN)nn3)CC2)n1,2,
CCCC[C@H]1C2CC(OC(=O)Nc3ccc(Br)cc3)C(C2)[C@H]2CCCCN21 (stereo not given in full),5,
O=c1c2c(-c3ccco3)csc2nc(SCc2cn3cccnc3n2)n1-c1ccccc1,23*,TbREL1 conf=0
CN(CCC#N)C(=O)COC(=O)c1c2c(nc3ccccc13)/C(=C/c1ccco1)CC2,21*,
O=S(=O)(c1ccc(Br)cc1)N1CCN=C1SCc1cccc(F)c1,11*,TbREL1 conf=3
O=C(Nc1ccc(F)cc1)OCCN1CCN(Cc2ccccc2)CCC1=O,-3,
c1ccc([C@H]2CNCCN2CCc2cccc3ccccc23)cc1,4,
COc1ccc(-n2c(COc3ccc(C)cc3)nnc2SCC(=O)Nc2ccc(S(=O)(=O)Nc3cc(C)nc(C)n3)cc2)cc1,-6,
NC(=O)c1ccc(NC(=O)COc2ccc(-n3cnnn3)cc2)cc1,1,
Cc1ccc(-c2cc(-c3nnc(SCC(=O)Nc4ccccc4-c4ccccc4)n3N)[nH]n2)cc1,4,
CC(=O)c1cccc(NC(=O)C2(C)Cc3c(-c4cccc(C(N)=O)c4)ccnc3O2)c1 (stereo not given),3,
O=C(CN1CCOCC1)Nc1ccc2c(c1)OCCO2,12*,TbREL1 conf=5
O=C(O)COCC(=O)Nc1ccc(-n2cnnn2)cc1,12*,TbREL1 conf=7
CC1(C)CC(NC(=O)Nc2ccc([N+](=O)[O-])cc2)CC(C)(C)N1,0,
O=C(O)CN1C(=O)C2C3C=CC(C2C1=O)C1C(=O)N(CC(=O)O)C(=O)C31 (stereo not given),4,
C[C@@H]1CCN(C2CC2)S(=O)(=O)c2c(cccc2N2CC[C@H](N(C)C)C2)O1,4,
O=C(NCc1ccccc1)OCCN1CCN(Cc2ccccc2)CCC1=O,-3,
O=C(CSc1nnc(-c2cccnc2)n1C1CCCCC1)N1CCCC1,7,
O=C(O)CCCNC(=O)Nc1ccccc1,1,
C(=C\c1ccccc1)/CSc1nnc(Cc2cccs2)n1-c1ccccc1,1,
SMILES,TbREL1 primary,others
CN(CCc1ccccn1)C(=O)Cn1nc(-c2ccccc2)ccc1=O,6,
COc1ccc(-n2c(SCC(=O)Nc3ccc(Oc4ccccc4)cc3)nnc2-c2cccnc2)cc1,6,
O=C(OCc1cn(Cc2ccc(C(F)(F)F)cc2)nn1)N1CCCC1,6,
CN(C)c1ccc(/C=N\NC(=O)c2cccc(S(=O)(=O)N(C)C)c2)cc1,-5,
COC(CNC(=O)[C@H](Cc1c[nH]c2ccccc12)NC1(C(=O)NC2CCCCC2)CCCCC1)OC,-4,
O=C(CCS(=O)(=O)c1ccccc1)Nc1cc(Cl)ccc1F,3,
COC(=O)C1=C(C)N(C)C(=NCC2CC2)NC1c1ccccc1C(F)(F)F (stereo not given),-2,
COc1ccc(OC)c(S(=O)(=O)N2CCCCC2C(=O)N2CCN(c3ccc(F)cc3)CC2)c1 (stereo not given),-4,
COc1cc2c(cc1OC)C(c1ccc(-c3ccc(Cl)cc3Cl)o1)=NCC2,6,
COc1ccc(OC)c(-c2nnc(SCC(=O)N3CCOCC3)o2)c1,0,
CCOC(=O)CNC(=O)CSc1nnc(-c2ccc(C(C)(C)C)cc2)n1-c1ccc(Cl)cc1,5,
C[C@H]1[C@@H](NC(=O)C#Cc2ccccc2)CC[C@@]23CCCN2C(=O)CCC[C@@H]13,9,
O=C(NC1CCCCN(Cc2ccc(Cl)cc2)C1=O)c1cccc(F)c1 (stereo not given),7,
O=S(=O)(Nc1cccc(-c2cn3c(n2)SCC3)c1)c1ccccc1F,-4,
O=C1Cc2cc(S(=O)(=O)N3CCN(c4ccc(C(=O)O)cc4)CC3)ccc2N1,4,
CCC1CCc2sc(C(=O)Nc3cc(S(=O)(=O)N4CCOCC4)ccc3OC)cc2C1 (stereo not given),1,
O=C(CCCN1C(=O)/C(=C\c2ccccc2)SC1=S)Nc1ccc(O)cc1,-1,
COC(=O)[C@]12C[C@H](CC(=O)NCCCCc3ccccc3)C(=O)N(CCc3ccc(OC)c(OC)c3)C1=C[C@H](C(C)C)O[C@@H]2C1CC1,5,
Cc1ccc(C(=O)Oc2coc(CSc3ncccn3)cc2=O)cc1[N+](=O)[O-],-5,
CCCCCCCC(=O)N[C@H]1CC[C@@]23CCCN2C(=O)CCC[C@H]3[C@H]1CCC,1,
